HT1080 IDH1KD tx: qHTS for induction of synthetic lethality in tumor cells producing 2HG: qHTS for the HT-1080-IDH1KD cell line; HT-1080 IDH1 knockdown viability, ATP luminescence, 48 h; Potency, µM (top dose mostly 46.1 µM), without a hit: at the highest dose activity, negative = toxicity, usual class: cytotoxic; actives 2% (n = 360,000); AID 686971, 2013;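 note: potency is the fitted concentration of half-maximal effect; 0% = DMSO wells and -100% = cell-free medium wells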
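In this qHTS, HT-1080 cells depleted of IDH1 are exposed for 48 h at 37 °C to compound titrations. Toxicity is scored from CellTiter-Glo luminescence, with DMSO as full viability and medium alone as none.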
HT1080NT lethal: qHTS for induction of synthetic lethality in tumor cells producing 2HG: qHTS for the HT-1080-NT fibrosarcoma cell line; HT-1080-NT fibrosarcoma viability, CellTiter-Glo ATP luminescence, 48 h; actives 1.6% (n = 360,000); Potency, µM (top dose mostly 46.1 µM), for the others: at the highest dose activity, negative = less viability, hits mostly cytotoxic;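 note: NT is the 2HG producing partner of a matched IDH1 knockdown line; potency is the fitted concentration of half-maximal effect; 0% = DMSO-treated cells and -100% = media-only wells without cells; nearly all actives have a fitted effect of over 55% in size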
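Fibrosarcoma NT cells, 750 per well in 5% FBS RPMI, were exposed to compound for 48 hours. Viability: CellTiter-Glo luminescence.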
DT40 TDP1 no CPT: qHTS for Inhibitors of human tyrosyl-DNA phosphodiesterase 1 (TDP1): qHTS in cells in absence of CPT; DT40 Tdp1-/- hTDP1 cells, no CPT, ATP luminescence, 48 h; Potency, µM (top dose mostly 46.2 µM), for the others: top-dose activity change, negative = growth inhibition, hits mostly inhibitors; actives 15% (n = 420,000); note: potency is the fitted concentration of half-maximal effect; nearly all actives have a fitted effect of over 55% in size
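Compound effects on proliferation are scored in DT40 Tdp1-/-;hTDP1 cells in the absence of CPT. ATP levels (CellTiter-Glo luminescence) are recorded after a ≥48 hr, 37 °C incubation.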
IL-1B inflam inh: qHTS for Inhibitors of Inflammasome Signaling: IL-1-beta AlphaLISA Primary Screen; THP-1 LPS/ATP IL-1B secretion, AlphaLISA, 16 h; active compounds read low; actives 4.7% (n = 360,000); activity change, % at 57.5 µM; in the data active = activity change below about -50%; inconclusive = mostly about -30% to -49%
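Secreted IL-1B measured by AlphaLISA bead assay after 16 h compound exposure of THP-1 cells; compounds (final up to 57.5 uM) added 1 h before LPS (250 ng/mL) and ATP (1.25 mM) stimulation; lower signal means less secretion.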
TDP1 cell CPT: qHTS for Inhibitors of human tyrosyl-DNA phosphodiesterase 1 (TDP1): qHTS in cells in presence of CPT | Potency, µM (doses to about 46.2 µM), for inactives: top-dose activity change, negative = growth inhibition, actives largely listed as inhibitors | actives 12% (n = 420,000) | chicken DT40 Tdp1-/-;hTDP1 cells + 20 nM CPT, ATP luminescence, 48 h | AID 686979, 2013; note: potency is the fitted concentration of half-maximal effect; nearly all actives have a fitted effect of over 55% in size
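Chicken DT40 Tdp1-/- cells stably complemented with human TDP1 were seeded at 400 cells/well in medium containing 20 nM camptothecin, exposed to pin-transferred compounds, and grown at 37 °C for at least 48 hr. Viability was read as ATP luminescence.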
Starred values were filed as active, the others as inactive; ? = inconclusive; . = not tested or not shown; [ ] = another dose, or the depositor's remark. Hits are enriched below; roughly 19% of the tested compounds scored in any of these assays. Unless noted, calls come from the whole dose curve; as a rule, active = well fitted curve in the direction sought with a large enough effect; inconclusive = small, poorly fitted or top-dose-only effect, or another doubt; inactive = no such curve, though single readings can be large; an effect the other way counts as inactive or inconclusive. Unless noted, % is set by controls: 0 for no effect and ±100 for the full control effect.

SMILES	HT1080 IDH1KD tx	HT1080NT lethal	DT40 TDP1 no CPT	IL-1B inflam inh	TDP1 cell CPT
CN(CC(=O)Nc1ccccc1Cl)C(=O)c1cc2c(s1)CCCCC2	-17.4%	-15.5%	16.4µM*	-3.3	?
COc1cc(/C=C(/C#N)c2nc3ccccc3[nH]2)ccc1OCC(=O)Nc1ccccc1C	-2.5%	-6.7%	6.51µM*	7.2	3.26µM*
CC(C)COc1ccc(C(=O)N2CCC(c3nc4ccccc4s3)CC2)cc1	.	.	?	.	-6.5%
CNC(=S)N/N=C1\C(=O)c2cccc3cccc1c23	?	?	16.4µM*	-97.8*	29.1µM*
COC(=O)[C@@]12C[C@@H](CC(=O)N3CCCC3)C(=O)N(Cc3ccco3)C1=CCC(C)(C)C2	-0.3%	11.3%	16.4µM*	-8.0	?
CCN1CCN(C(c2ccccc2)c2nnnn2Cc2ccc(OC)cc2)CC1 (stereo unspecified)	-15.1%	2.6%	-6.3%	?	-17.2%
C/C(CC(=O)Nc1cc(C)ccn1)=N\NC(=O)c1cccc(C)c1O	?	?	?	70.2	-3.5%
COc1cccc(Nc2ncnc3nc[nH]c23)c1	1.8%	17.8%	?	91.4	-26.5%
COc1cc(OC)cc(C(=O)N/N=C/c2ccc(OC)c(COc3ccc(F)cc3)c2)c1	5.17µM*	?	2.91µM*	32.4	2.31µM*
Cc1cc(C)n2nc(-c3sccc3-n3cccc3)cc2n1	10.3%[9.24 µM]	8.2%	?	-19.9	?
Cc1ccc(C(C)C)c(OCC(O)CN2CCc3ccccc3C2)c1 (stereo unspecified)	?	?	?	-101.0*	?
Cc1ccc(C)c(NC(=S)N/N=C2/CCCCc3ccccc32)c1	?	-21.4%	?	-12.9	?
CN1CCCC(CNC(=O)c2cnn(-c3nccc(-c4cccs4)n3)c2C2CC2)C1 (stereo unspecified)	.	.	-16.3%	.	-8.8%[9.04 µM]
COc1ccc(NC(=O)CN2CCN(C3c4ccccc4-c4ccccc43)CC2)c(OC)c1	-21.4%	-11.9%	25.9µM*	8.9	?
CCC1(O)CC(c2ccccc2)=NN1C(=O)c1ccccc1F (stereo unspecified)	4.4%	7.0%	-11.6%	0.8	0.6%
CC(C)c1ccc(NC(=O)CSc2nc3ncccc3[nH]2)cc1	-1.8%	-24.9%	25.9µM*	15.7	?
COc1ccc(S(=O)(=O)N2CCN(C(=O)CSC(=S)N3CCCC3)CC2)cc1	-6.8%	1.1%	?	-9.2	-11.0%
CCOC(=O)c1c(C)[nH]c(C)c1C(=O)CSc1nc2ccccc2c(=O)n1-c1ccc(Cl)cc1	?	-9.7%	18.4µM*	-7.3	16.4µM*
O=C(NCCN1CCOCC1)c1ccc(Cl)c(S(=O)(=O)N2CCCCC2)c1	-0.4%	-2.7%	-1.0%	0.0	-22.8%
O=C(NCC(c1ccc2c(c1)OCO2)N1CCN(c2ccccc2)CC1)c1ccc(F)c(F)c1 (stereo unspecified)	.	.	2.31µM*	.	5.17µM*
COc1ccccc1C1NC(c2ccc3c(c2)OCO3)=CC(c2cc(Cl)ccc2O)N1 (stereo unspecified)	.	.	3.98µM*	.	7.94µM*
OCc1ccc(O)c2ncccc12	?	?	5.17µM*	80.4	5.17µM*
C[C@H]1O[C@@H](n2cc(F)c(=O)[nH]c2=O)[C@H](O)[C@@H]1O	-25.2%	-13.7%	?	5.9	?
Oc1ccc(Cl)cc1N=Nc1ccccc1	16.7%	17.9%	-27.7%	8.8	-21.5%
